Source: PubChem BioAssay (Tox21)
Results filed as inconclusive are left out. Where a call stands in place of a potency, no number is given. Active and inactive are the calls of the source. Calls follow the shape of the dose curve; as a rule, active = well fitted activation curve with a large enough effect in the repeat runs; inconclusive = weak or mixed curves; inactive = flat fitted curve, though single readings scatter.

assay: A CellTox Green Cytotoxicity Assay to monitor cytotoxicity in HepG2 cells - 40 hour (AID 1224879); details: CellTox Green fluorescence; series mostly up to 76.8 µM; also: nearly all actives have a fitted effect of over 40% in size
Excerpt: National Center for Advancing Translational Sciences [NCATS]
NIH Chemical Genomics Center [NCGC]
U.S. Environmental Protection Agency [EPA]
National Institutes of Environmental Health Sciences [NIEHS]
National Toxicology Program [NTP]
Cell-based models are critical for drug discovery. Determining the natural cytotoxic effects resulting from test compounds is an essential research activity. A CellTox Green Cytotoxicity Assay to monitor cytotoxicity in real time of continues cell culture during 40 hours of the compound treatment was used to screen Tox21 10K library compounds in HepG2 cells. CellTox Green Cytotoxicity Assay is a nonlytic, homogeneous, biofluorescent method to measure cytotoxicity in cell culture after experimental manipulation. The assay system uses a proprietary asymmetric cyanine dye that is excluded from viable cells but preferentially stains the dead cell's DNA. […] Viable cells produce no appreciable increases in fluorescence. Therefore, the fluorescence signal produced by the binding interaction with dead cell DNA is proportional to cytotoxicity.
The mixture of HepG2 cell suspension and reagents were dispensed at 600cells/6 ul/well in 1536-well tissue culture treated black solid bottom plates using a Multidrop dispenser. After the assay plates were incubated at a 37 C/5% CO2 incubator for 5 hours, 23 nL of compounds dissolved in DMSO, positive and negative controls was transferred to the assay plate by a pintool work station. The plates were incubated at 37 C for 40 hours. The fluorescence intensity were measured at 0h, 8h, 16h, 24h, 32h and 40h time points using ViewLux plate reader during compound treatment.

Row | SMILES | Potency | cytotoxicity increase
1 | CC1=C(C)C(=O)C(CCCCC#CCCCC#CCO)=C(C)C1=O | inactive | –
2 | CCCc1ccc(OC)cc1 | inactive | –
3 | CCCOC(C)=O | inactive | –
4 | C=CCCC | inactive | –
5 | CC(C)(C)NCC(O)COc1ccc(NC(=O)NC2CCCCC2)cc1 (stereo not given) | inactive | –
6 | CCCCCCCCNC | inactive | –
7 | CC(C)=CCCC(C)C=O (stereo not given) | inactive | –
8 | O=P(c1ccccc1)(c1ccccc1)c1ccccc1 | inactive | –
9 | OCCCO | inactive | –
10 | O=[N+]([O-])c1ccccc1CCO | inactive | –
11 | O=C1c2ccccc2C(=O)C1c1ccc2cc(S(=O)(=O)O)cc(S(=O)(=O)O)c2n1 | inactive | –
12 | O=C(O)CNc1ccccc1 | inactive | –
13 | CC1(C)C(=O)NC(=O)N1CO | inactive | –
14 | CCCCC(CC)COCCC#N (stereo not given) | inactive | –
15 | Cc1ccc(S(=O)(=O)NC(=O)NC2CCCC2)cc1 | inactive | –
16 | Cc1cc(C)c(C)c(O)c1 | inactive | –
17 | CC1=CC(=C(c2ccc(N)cc2)c2ccc(N)cc2)C=CC1=N | – | 5.34% [at 6.97 µM] (inactive)
18 | O=C(O)c1ccccc1-n1cc(C(=O)O)c(=O)c2cc(Nc3c(F)cc(F)cc3Cl)c(Cl)cc21 | inactive | –
19 | c1ccc(-c2ccc(-c3ccccc3)cc2)cc1 | – | 1.53% [at 15.8 µM] (inactive)
20 | CC(=O)S[C@H](C(=O)N[C@H]1Cc2ccccc2[C@H]2CCC[C@@H](C(=O)O)N2C1=O)C(C)C | inactive | –

Row | SMILES | Potency | cytotoxicity increase
21 | CCCC1CCOC(C)S1 (stereo not given) | inactive | –
22 | C/C=C1\[C@H]2C=C(C)C[C@]1(N)c1ccc(=O)[nH]c1C2 | inactive | –
23 | Cc1c(Nc2ncccc2C(=O)O)cccc1C(F)(F)F | inactive | –
24 | CC(=O)c1cccnc1 | inactive | –
25 | O=C(O)c1cc(C(=O)O)c(C(=O)O)cc1C(=O)O | inactive | –
26 | CC(C)(O)C(=O)O | inactive | –
27 | CCC(CC)C(=O)O | inactive | –
28 | CC(C(=O)O)c1ccc2c(c1)Cc1cccnc1O2 (stereo not given) | inactive | –
29 | CCOC(=O)CC(O)(CC(=O)OCC)C(=O)OCC | inactive | –
30 | OCCOc1cccc(OCCO)c1 | inactive | –
31 | Cc1c(Cl)cccc1Nc1ccccc1C(=O)O | inactive | –
32 | O=C(O)c1cccc(C(=O)O)c1C(=O)O | inactive | –
33 | COc1cc(C)c(Cc2cnc(N)nc2N)cc1OC | inactive | –
34 | CCc1ccc(C(=O)C(C)CN2CCCCC2)cc1 (stereo not given) | inactive | –
35 | O=C(O)c1cc(C(=O)O)cc([N+](=O)[O-])c1 | inactive | –
36 | C=CC(=O)NC(C)(C)C | inactive | –
37 | O=C(O)c1c2ccccc2cc2ccccc12 | inactive | –
38 | O=C(O)c1ccc2cc(O)ccc2c1 | inactive | –
39 | N#C[C@@H]1CC(F)(F)CN1C(=O)CNC1CC2CCC(C1)N2c1ncccn1 (stereo not given in full) | inactive | –
40 | C1=COCCC1 | inactive | –
